Values joined by “and” are separate entries in the source; they are usually repeats but may differ in a detail not shown here. Equal values may be shown once. Records with an inconclusive call do not appear. A call without a number means that no potency is given here. Some structures have more than one record in an assay (separate samples or runs), and their calls can disagree. Active and inactive are the calls of the source. Unless noted, calls come from the whole dose curve; as a rule, active = well fitted curve in the direction sought with a large enough effect in the repeat runs; inconclusive = weak or mixed curves; inactive = no such curve, though single readings can be large; an effect the other way counts as inactive or inconclusive. Residues, ends and D or L forms follow the SMILES beside them.
How the values were obtained:
[1] = biological target: Aryl hydrocarbon receptor (Homo sapiens) (UniProt P35869); experiment: qHTS assay to identify small molecule that activate the aryl hydrocarbon receptor (AhR) signaling pathway (AID 743085); note: nearly all actives have a fitted effect of over 15% in size; note: potency is the fitted concentration of half-maximal effect;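 for activation: HG2L7.5c1 human HepG2 liver cells with stably integrated DRE-driven firefly reporter; series mostly up to about 70 µM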
In short: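 A multiplexed format paired cell viability (CellTiter-Fluor fluorescence) with AhR-dependent luciferase output (ONE-Glo luminescence) in the same wells of HepG2 DRE-luc cells after 24 h compound exposure at 37C.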

[2] = qHTS assay to identify small molecule that activate the aryl hydrocarbon receptor (AhR) signaling pathway - cell viability counter screen (AID 743086); note: nearly all actives have a fitted effect of over 45% in size; note: potency is the fitted concentration of half-maximal effect
In short: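 Cytotoxicity counter screen: CellTiter-Fluor signal (30 min, 37 C) in 4000 HepG2 cells/well carrying the DRE-luciferase reporter, following 24 h compound exposure at 37 C.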

[3] = biological target: Peroxisome proliferator-activated receptor gamma (Homo sapiens) (UniProt P37231); experiment: qHTS assay to identify small molecule agonists of the peroxisome proliferator-activated receptor gamma (PPARg) signaling pathway (AID 743094; active = well fitted activation curve with a large enough effect in the signal ratio in the repeat runs, not every such curve was filed as active; the % refers to the signal ratio)
In short: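 Beta-lactamase FRET fluorescence was the read-out after a 1 h room-temperature substrate step, following 17 h compound treatment at 37C of HEK293H cells expressing a UAS-driven bla reporter responsive to PPARg.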

[4] = biological target: Peroxisome proliferator-activated receptor gamma (Homo sapiens) (UniProt P37231); experiment: qHTS assay to identify small molecule antagonists of the peroxisome proliferator-activated receptor gamma (PPARg) signaling pathway (AID 743191; calls by dose curve; note: series mostly up to about 63 µM; nearly all actives have a fitted effect of over 30% in size)
In short: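 Beta-lactamase reporter under UAS control in HEK293H PPARg-bla cells; compound treatment 17 h at 37C. Read-out: fluorescence intensity after 1 h room-temperature incubation with LiveBLAzer B/G FRET substrate.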

[5] = qHTS assay to identify small molecule antagonists of the peroxisome proliferator-activated receptor gamma (PPARg) signaling pathway - cell viability counter screen (AID 743194); note: nearly all actives have a fitted effect of over 55% in size
In short: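 Viability was measured as CellTiter-Glo luminescence in GeneBLAzer PPARg UAS-bla HEK293H cells. These cells had been exposed 17 h at 37 C to compounds together with rosiglitazone at 50 nM final, with the beta-lactamase readout taken in the same wells.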

[6] = qHTS assay for small molecule agonists of the antioxidant response element (ARE) signaling pathway (AID 743202; active = well fitted activation curve with a large enough effect in the signal ratio in the repeat runs, not every such curve was filed as active; the % refers to the signal ratio)
In short: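 An ARE-responsive beta-lactamase gene stably integrated in HepG2 cells serves as reporter. After 5 h plating and 16 h compound incubation at 37 C, fluorescence of the B/G FRET substrate was measured.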

[7] = qHTS assay for small molecule agonists of the antioxidant response element (ARE) signaling pathway - cell viability counter screen (AID 743203; calls by dose curve; note: nearly all actives have a fitted effect of over 55% in size)
In short: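 HepG2 cells carrying ARE-driven beta-lactamase; 2,000 cells/well; 5 hrs plating; compound pinned from DMSO; 16 hrs 37C/5% CO2; CellTiter-Glo added; 30 min RT; luminescence.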

[8] = qHTS assay for small molecule activators of the heat shock response signaling pathway - cell viability counter screen (AID 743209); note: nearly all actives have a fitted effect of over 50% in size
In short: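 Luminescence from CellTiter-Glo, added after the beta-lactamase FRET read, gave the viability signal. Cells were HSE-bla HeLa treated with DMSO-dissolved compounds for 5 h at 37 C following overnight plating.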

[9] = qHTS assay for small molecule activators of the heat shock response signaling pathway (AID 743210; active = well fitted activation curve with a large enough effect in the signal ratio in the repeat runs, with a control signal flat, not every such curve was filed as active; the % refers to the signal ratio;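 note: HeLa cells with beta-lactamase reporter driven by heat shock elements; series mostly up to about 63 µM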)
In short: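 In HSE-bla HeLa cells, 5 h compound incubation (37 C) precedes addition of LiveBLAzer B/G substrate; after 2.5 h at room temperature, fluorescence intensity indicates reporter induction.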

[10] = qHTS assay to identify small molecule agonists of the peroxisome proliferator-activated receptor delta (PPARd) signaling pathway - cell viability counter screen (AID 743211); note: nearly all actives have a fitted effect of over 55% in size
In short: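 Tox21 library compounds, delivered in DMSO, were incubated 17 h with PPARd-bla HEK293H cells; cytotoxicity was taken from CellTiter-Glo luminescence read 30 min after reagent addition.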

[11] = biological target: Peroxisome proliferator-activated receptor delta (Homo sapiens) (UniProt Q03181); experiment: qHTS assay to identify small molecule agonists of the peroxisome proliferator-activated receptor delta (PPARd) signaling pathway (AID 743212; calls by dose curve)
In short: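 HEK293H UAS-bla reporter cells, human PPARd system; compounds delivered in DMSO after 5 h plating, then at 37 C. Beta-lactamase FRET read, 2 h RT substrate step.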

[12] = qHTS assay to identify small molecule antagonists of the peroxisome proliferator-activated receptor delta (PPARd) signaling pathway - cell viability counter screen (AID 743213); note: nearly all actives have a fitted effect of over 50% in size
In short: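 In this counter screen, HEK293H cells carrying a UAS-beta-lactamase reporter are co-treated with test compounds and 300 nM L165041 (final) for 17 h at 37 C; cell viability is quantified by CellTiter-Glo luminescence.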

[13] = biological target: Peroxisome proliferator-activated receptor delta (Homo sapiens) (UniProt Q03181); experiment: qHTS assay to identify small molecule antagonists of the peroxisome proliferator-activated receptor delta (PPARd) signaling pathway (AID 743215; active = well fitted inhibition curve with a large enough effect in the signal ratio in the repeat runs, not every such curve was filed as active; the % refers to the signal ratio;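 note: cells stimulated with agonist L165041 at 300 nM final during compound exposure; series mostly up to about 62 µM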)
In short: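 Read-out is beta-lactamase FRET fluorescence, measured 2 h after substrate addition at room temperature. Beforehand, UAS-bla HEK293H cells carrying the PPARd reporter were exposed to compounds with L165041 at 300 nM final for 17 h at 37 C.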

[14] = biological target: Bile acid receptor (Homo sapiens) (UniProt Q96RI1); experiment: qHTS assay to identify small molecule antagonists of the farnesoid-X-receptor (FXR) signaling pathway (AID 743217; active = well fitted inhibition curve with a large enough effect in the signal ratio in the repeat runs, not every such curve was filed as active; the % refers to the signal ratio)
In short: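 HEK 293T FXR-UAS-bla, 5000 cells/well; compound + CDCA 50 uM final; 16 h, 37 °C; B/G FRET substrate 2 h RT; fluorescence.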

[15] = qHTS assay to identify small molecule agonists of the farnesoid-X-receptor (FXR) signaling pathway - cell viability counter screen (AID 743218); note: nearly all actives have a fitted effect of over 45% in size
In short: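 HEK 293T FXR-bla cells; 5 h pre-incubation, 16 h compound exposure at 37 C; LiveBLAzer substrate 2 h RT, then CellTiter-Glo 30 min RT, luminescence.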

[16] = biological target: Bile acid receptor (Homo sapiens) (UniProt Q96RI1); experiment: qHTS assay to identify small molecule agonists of the farnesoid-X-receptor (FXR) signaling pathway (AID 743220; active = well fitted activation curve with a large enough effect in the signal ratio in the repeat runs, not every such curve was filed as active; the % refers to the signal ratio)
In short: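 Beta-lactamase reporter under UAS control in GeneBLAzer FXR HEK 293T cells (5000/well) measured with LiveBLAzer FRET substrate after 2 h at room temperature. Compound exposure lasted 16 h at 37C.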

[17] = qHTS assay to identify small molecule antagonists of the farnesoid-X-receptor (FXR) signaling pathway - cell viability counter screen (AID 743221; active = well fitted cell-killing curve with a large enough effect in the repeat runs, not every such curve was filed as active; note: nearly all actives have a fitted effect of over 50% in size)
In short: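 Cytotoxicity is taken from ATP luminescence (CellTiter-Glo, 30 min, room temperature) in FXR-bla HEK 293T cells previously incubated 16 h at 37 C with compound and chenodeoxycholic acid at 50 uM final.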

[18] = biological target: Vitamin D3 receptor (Homo sapiens) (UniProt P11473); experiment: qHTS assay to identify small molecule agonists of the vitamin D receptor (VDR) signaling pathway (AID 743222; calls by dose curve)
In short: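 VDR-bla cells, 2,000/well; 4 h preincubation 37C; cpd (DMSO) 16 h; LiveBLAzer B/G substrate 2 h RT; fluorescence intensity read.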

[19] = biological target: Vitamin D3 receptor (Homo sapiens) (UniProt P11473); experiment: qHTS assay to identify small molecule antagonists of the vitamin D receptor (VDR) signaling pathway (AID 743223; active = well fitted inhibition curve with a large enough effect in the signal ratio in the repeat runs, not every such curve was filed as active; the % refers to the signal ratio)
In short: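 Quantitative HTS in VDR-bla reporter cells stimulated with 1alpha,25-dihydroxyvitamin D3, 3 nM final. Compound exposure 16 h, 37C, 5% CO2. Read-out: beta-lactamase FRET substrate fluorescence, 2 h RT.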

[20] = qHTS assay to identify small molecule agonists of the vitamin D receptor (VDR) signaling pathway - cell viability counter screen (AID 743224); note: series mostly up to about 63 µM; nearly all actives have a fitted effect of over 50% in size
In short: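 Luminescence from CellTiter-Glo, read after 30 min at room temperature, reports viability of VDR-bla cells treated with compounds for 16 h at 37C in the wells used for the beta-lactamase FRET read.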

Sequence of Vitamin D3 receptor (Homo sapiens) (P11473 whole entry, looked up): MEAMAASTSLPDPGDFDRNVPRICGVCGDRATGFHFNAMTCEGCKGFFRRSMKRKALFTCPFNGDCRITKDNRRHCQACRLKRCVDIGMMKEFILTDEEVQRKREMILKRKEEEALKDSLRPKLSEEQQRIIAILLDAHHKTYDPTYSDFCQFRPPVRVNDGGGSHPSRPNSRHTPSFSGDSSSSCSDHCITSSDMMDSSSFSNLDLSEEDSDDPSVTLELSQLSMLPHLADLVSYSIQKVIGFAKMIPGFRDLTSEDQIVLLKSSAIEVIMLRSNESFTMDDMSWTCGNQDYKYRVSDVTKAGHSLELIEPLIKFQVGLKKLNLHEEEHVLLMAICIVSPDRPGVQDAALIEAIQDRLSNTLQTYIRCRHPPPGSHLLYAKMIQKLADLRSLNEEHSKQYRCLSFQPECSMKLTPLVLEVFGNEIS
Sequence of Aryl hydrocarbon receptor (Homo sapiens) (P35869 whole entry, looked up): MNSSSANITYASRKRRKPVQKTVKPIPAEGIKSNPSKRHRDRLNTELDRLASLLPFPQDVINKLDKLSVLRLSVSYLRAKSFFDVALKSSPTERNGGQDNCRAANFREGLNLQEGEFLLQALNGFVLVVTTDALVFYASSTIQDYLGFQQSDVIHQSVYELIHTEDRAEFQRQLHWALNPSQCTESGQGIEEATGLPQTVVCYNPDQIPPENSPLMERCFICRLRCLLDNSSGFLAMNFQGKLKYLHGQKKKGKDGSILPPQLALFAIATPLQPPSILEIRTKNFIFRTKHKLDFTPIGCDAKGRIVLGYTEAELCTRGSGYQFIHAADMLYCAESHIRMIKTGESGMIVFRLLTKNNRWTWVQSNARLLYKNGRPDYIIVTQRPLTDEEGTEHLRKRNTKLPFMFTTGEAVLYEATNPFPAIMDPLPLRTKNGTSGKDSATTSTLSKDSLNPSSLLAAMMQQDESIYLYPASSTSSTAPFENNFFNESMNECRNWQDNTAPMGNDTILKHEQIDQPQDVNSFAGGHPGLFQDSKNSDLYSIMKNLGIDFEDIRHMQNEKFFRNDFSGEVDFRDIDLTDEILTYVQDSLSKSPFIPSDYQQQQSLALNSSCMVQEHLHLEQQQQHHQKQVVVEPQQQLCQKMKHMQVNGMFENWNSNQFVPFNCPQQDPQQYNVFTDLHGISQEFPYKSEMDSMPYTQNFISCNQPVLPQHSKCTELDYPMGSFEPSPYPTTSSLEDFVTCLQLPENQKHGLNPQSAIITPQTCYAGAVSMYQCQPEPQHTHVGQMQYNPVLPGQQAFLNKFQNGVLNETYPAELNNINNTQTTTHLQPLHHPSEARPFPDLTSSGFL
Sequence of Bile acid receptor (Homo sapiens) (Q96RI1 whole entry, looked up): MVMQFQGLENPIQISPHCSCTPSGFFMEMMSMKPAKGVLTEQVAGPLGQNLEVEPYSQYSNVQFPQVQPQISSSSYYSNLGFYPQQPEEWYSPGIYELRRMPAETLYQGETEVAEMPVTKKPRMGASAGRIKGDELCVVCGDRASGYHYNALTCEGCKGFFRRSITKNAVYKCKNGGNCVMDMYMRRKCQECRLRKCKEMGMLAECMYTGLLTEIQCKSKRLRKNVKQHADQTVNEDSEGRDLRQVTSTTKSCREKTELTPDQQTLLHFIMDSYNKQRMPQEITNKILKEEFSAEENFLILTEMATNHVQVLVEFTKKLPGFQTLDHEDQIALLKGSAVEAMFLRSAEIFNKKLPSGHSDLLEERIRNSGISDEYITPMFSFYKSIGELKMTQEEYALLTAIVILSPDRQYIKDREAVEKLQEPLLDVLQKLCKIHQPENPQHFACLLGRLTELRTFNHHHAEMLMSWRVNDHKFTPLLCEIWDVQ
Sequence of Peroxisome proliferator-activated receptor delta (Homo sapiens) (Q03181 whole entry, looked up): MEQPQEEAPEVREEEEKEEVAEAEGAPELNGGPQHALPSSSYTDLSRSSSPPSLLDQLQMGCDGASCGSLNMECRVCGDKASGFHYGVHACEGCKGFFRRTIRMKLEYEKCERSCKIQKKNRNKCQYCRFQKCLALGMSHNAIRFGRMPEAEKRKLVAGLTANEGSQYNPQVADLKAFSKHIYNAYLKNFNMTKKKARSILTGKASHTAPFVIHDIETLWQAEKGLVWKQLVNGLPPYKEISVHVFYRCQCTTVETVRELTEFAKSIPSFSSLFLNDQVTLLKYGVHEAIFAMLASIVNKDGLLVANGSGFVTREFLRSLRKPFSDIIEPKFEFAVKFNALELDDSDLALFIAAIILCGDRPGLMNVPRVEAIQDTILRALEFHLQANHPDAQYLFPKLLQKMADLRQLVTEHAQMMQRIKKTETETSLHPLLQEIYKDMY
Sequence of Peroxisome proliferator-activated receptor gamma (Homo sapiens) (P37231 whole entry, looked up): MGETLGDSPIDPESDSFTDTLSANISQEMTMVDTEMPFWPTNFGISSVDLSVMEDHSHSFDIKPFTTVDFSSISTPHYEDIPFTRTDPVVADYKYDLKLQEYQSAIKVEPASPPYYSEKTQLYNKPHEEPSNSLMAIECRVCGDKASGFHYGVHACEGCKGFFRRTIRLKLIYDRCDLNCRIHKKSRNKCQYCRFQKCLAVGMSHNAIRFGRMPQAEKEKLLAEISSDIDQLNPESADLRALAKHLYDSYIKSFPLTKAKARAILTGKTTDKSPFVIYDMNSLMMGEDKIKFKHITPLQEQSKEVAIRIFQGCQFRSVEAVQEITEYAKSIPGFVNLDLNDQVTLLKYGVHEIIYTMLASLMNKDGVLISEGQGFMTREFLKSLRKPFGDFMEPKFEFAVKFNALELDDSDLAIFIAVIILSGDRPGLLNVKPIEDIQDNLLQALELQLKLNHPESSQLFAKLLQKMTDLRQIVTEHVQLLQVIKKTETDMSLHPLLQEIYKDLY

Row | SMILES | Potency [1] | Potency [2] | outcome [3] | outcome [4] | outcome [5] | Potency [6] | outcome [7] | outcome [8] | outcome [9] | outcome [10] | outcome [11] | outcome [12] | outcome [13] | Potency [14] | outcome [15] | outcome [16] | outcome [17] | outcome [18] | outcome [19] | outcome [20]
1 | NC(=O)c1ccccc1O | inactive | inactive | inactive | inactive | inactive | inactive | inactive | inactive | inactive | inactive | inactive | inactive | inactive | inactive | inactive | inactive | inactive | inactive | inactive | inactive
2 | Nc1ccc(S(=O)(=O)c2ccc(N)cc2)cc1 | inactive | inactive | inactive | inactive | inactive | inactive | inactive | inactive | inactive | inactive | inactive | inactive | inactive | inactive | inactive | inactive | inactive | – | – | inactive
3 | O=C(O)c1[nH]n(-c2ccc(S(=O)(=O)O)cc2)c(=O)c1N=Nc1ccc(S(=O)(=O)O)cc1 | inactive | 30.7 µM (active) and 22.7 µM (active) | inactive | inactive | inactive | inactive | inactive | inactive | inactive | inactive | inactive | inactive | inactive | inactive | inactive | inactive | inactive | inactive | inactive | inactive
4 | CCCNC(=O)NS(=O)(=O)c1ccc(Cl)cc1 | inactive | inactive | inactive | inactive | inactive | inactive | inactive | inactive | inactive | inactive | inactive | inactive | inactive | – | inactive | – | inactive | inactive | inactive | inactive
5 | COC(=O)[C@H](Cc1ccccc1)NC(=O)[C@@H](N)CC(=O)O (H-Asp-Phe-OMe) | inactive | inactive | inactive | inactive | inactive | inactive | inactive | inactive | inactive | inactive | inactive | inactive | inactive | inactive | inactive | inactive | inactive | – | – | inactive
6 | CCCCC1C(=O)N(c2ccccc2)N(c2ccccc2)C1=O | inactive | inactive | inactive | inactive | inactive | inactive | inactive | inactive | inactive | inactive | – | inactive | – | inactive | inactive | inactive | inactive | inactive | inactive | inactive
7 | NNC(=O)c1ccncc1 | 13.3 µM (active) | inactive | inactive | inactive | inactive | inactive | inactive | inactive | inactive | inactive | inactive | inactive | inactive | – | inactive | – | inactive | inactive | inactive | inactive
8 | CC(O)CO (stereo not drawn) | inactive | inactive | inactive | inactive | inactive | inactive | inactive | inactive | inactive | inactive | inactive | inactive | inactive | – | inactive | – | inactive | inactive | inactive | inactive
9 | CC(O)CN(CCN(CC(C)O)CC(C)O)CC(C)O (stereo not drawn) | inactive | inactive | inactive | inactive | inactive | inactive | inactive | inactive | inactive | inactive | inactive | inactive | inactive | inactive | inactive | inactive | inactive | inactive | inactive | inactive
10 | c1ccc2[nH]ccc2c1 | inactive and 30.1 µM (active) and 27.3 µM (active) | inactive | inactive | inactive | inactive | inactive | inactive | inactive | inactive | inactive | inactive | inactive | inactive | – | inactive | – | inactive | inactive | inactive | inactive
11 | O=C(O)CS | inactive | inactive | inactive | inactive | inactive | inactive | inactive | inactive | inactive | inactive | inactive | inactive | inactive | – | inactive | – | inactive | inactive | inactive | inactive
12 | NC(=O)c1cnccn1 | inactive | inactive | inactive | inactive | inactive | inactive | inactive | inactive | inactive | inactive | inactive | inactive | inactive | – | inactive | – | inactive | inactive | inactive | inactive
13 | COc1ccc2[nH]cc(CCNC(C)=O)c2c1 | inactive | inactive | inactive | inactive | inactive | inactive | inactive | inactive | inactive | inactive | inactive | inactive | inactive | inactive | inactive | inactive | inactive | inactive | inactive | inactive
14 | CCOc1ccc(NC(=O)CC(C)O)cc1 (stereo not drawn) | inactive | inactive | inactive | inactive | inactive | inactive | inactive | inactive | inactive | inactive | inactive | inactive | inactive | inactive | inactive | inactive | inactive | – | – | inactive
15 | NC(=O)NC1NC(=O)NC1=O (stereo not drawn) | inactive | inactive | inactive | inactive | inactive | inactive | inactive | inactive | inactive | inactive | inactive | inactive | inactive | – | inactive | – | inactive | inactive | inactive | inactive

— PubChem BioAssay (Tox21)
